The values below come from PubChem BioAssay.

In assay [1] the test system is Wnt5a (protein binding on small-molecule microarray). The experiment in a line: Wnt5a binders on small-molecule microarray, primary screen, biophysical, 635/667 nm fluorescence (AID 1142).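 Also: fluorescence read at 667 nm with signal to noise per printed feature.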 Particulars: 635 nm fluorescence, higher = more signal.
Assay [2] is described as follows: cell viability in Huh7 cells, primary screen, cytotoxicity control for HCV replication inhibitor project, CellTiter-Glo luminescence, basal, 48 h (AID 1143).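 Also: Huh7 hepatoma cells carrying a hepatitis C replication reporter with no stimulus; test concentration not given here.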 Particulars: Huh7 HCV replicon, higher = more signal, called active from +8 up or from −8 down. For orientation: In ATP-based viability assays light output follows the ATP content of the culture.
Assay [3] is described as follows: P. aeruginosa biofilm formation inhibitors, primary screen, PAO1 strain, BacTiter-Glo luminescence, LB-PBS (AID 1144). Particulars: 12 h, higher = more signal.
Assay [4] can be described thus: CREB reporter modulators without forskolin, primary screen, cell-based, PC12, CRE-LacZ reporter, unstimulated (AID 1145). Particulars: no forskolin, luminescence, 4.5 h, higher = more signal, called active from +8 up or from −8 down.
Assay [5] in a line: CREB reporter modulators under forskolin, primary screen, cell-based, PC12, CRE-LacZ reporter, forskolin-stimulated (AID 1146).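 Also: PC12 cells with 6xCRE LacZ reporter stimulated by forskolin 10 µM; beta-galactosidase reporter signal reflecting CREB driven transcription.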 Particulars: luminescence, 4.5 h, higher = more signal, called active from +8 up or from −8 down.
Assay [6] deals with Streptavidin (Streptomyces avidinii) (UniProt P22629). In words: streptavidin binders on small-molecule microarray, primary screen, artefact control for SMM compound annotation, biophysical, 635/667 nm fluorescence (AID 1147).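 Also: signal reflects streptavidin binding to arrayed compounds as a control protein.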 The settings on record: streptavidin binding, higher = more signal.
Streptavidin (Streptomyces avidinii), sequence (P22629 whole entry, looked up): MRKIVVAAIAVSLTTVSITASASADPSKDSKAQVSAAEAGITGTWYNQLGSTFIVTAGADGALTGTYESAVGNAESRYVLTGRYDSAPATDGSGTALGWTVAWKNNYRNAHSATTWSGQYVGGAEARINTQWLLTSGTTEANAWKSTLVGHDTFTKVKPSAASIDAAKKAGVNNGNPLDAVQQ
Assay [7] is described as follows: small-molecule binders of probe aInhba, primary screen, biochemical, small-molecule microarray, 635/667 nm fluorescence (AID 1148).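 Also: score merges 667nm spot fluorescence with signal-to-noise for antibody binding to printed compounds.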 The settings on record: higher = more signal.
For assay [8], the target named is Torsin-1A (Homo sapiens) (UniProt O14656). In words: torsin A binders from cell lysate, primary screen, small-molecule microarray, wild-type, 635/667 nm (AID 1149). Particulars: COS7 hTOR1A-WT lysate, 635 nm fluorescence, higher = more signal.
Torsin-1A (Homo sapiens), sequence (O14656 whole entry, looked up): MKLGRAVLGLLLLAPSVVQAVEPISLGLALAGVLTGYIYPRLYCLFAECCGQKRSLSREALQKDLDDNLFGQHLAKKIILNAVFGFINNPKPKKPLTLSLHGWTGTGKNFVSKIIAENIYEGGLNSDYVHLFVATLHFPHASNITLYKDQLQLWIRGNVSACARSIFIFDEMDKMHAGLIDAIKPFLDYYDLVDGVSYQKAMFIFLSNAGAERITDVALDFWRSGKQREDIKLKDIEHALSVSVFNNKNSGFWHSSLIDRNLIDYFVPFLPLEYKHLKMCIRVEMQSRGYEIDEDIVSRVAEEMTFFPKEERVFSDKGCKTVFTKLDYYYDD
Assay [9] shares this target. In words: small-molecule binders of mutant TOR1A in lysate, primary screen, cell lysate, small-molecule microarray, COS7 lysate, 635/667 nm fluorescence (AID 1150).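 Also: score pools 667 nm emission and signal to noise measuring lysate protein binding.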 Particulars: COS7 hTOR1A mutant lysate, 635 nm fluorescence, higher = more signal.
The subject of assay [10] is Sonic hedgehog protein (Shh). In words: small-molecule binders of Shh protein, primary screen, biochemical, small-molecule microarray, 635/667 nm fluorescence (AID 1151).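 Also: Shh protein binding to compounds spotted on small-molecule microarray slides; score combines spot fluorescence intensity with signal-to-noise across triplicate slides.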 The settings on record: small-molecule microarray binding, 635 nm fluorescence; higher = more signal.
A short description of assay [11]: E. coli DRC41 culture turbidity changes, primary screen, E. coli filamentation inducer project, strain DRC41, OD650, 48 h (AID 1152).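 Also: E. coli MC1000 strain DRC41 lacking acrAB efflux pump and sulA.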 The settings on record: E. coli DRC41 (acrAB sulA), higher = more signal, called active from +8 up or from −8 down.
Assay [12] in a line: small-molecule binders of probe aLefty1, primary screen, biochemical, small-molecule microarray, 635/667 nm fluorescence (AID 1153).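 Also: score merges spot fluorescence with signal-to-noise ratio from the scanned slide images.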 Particulars: higher = more signal.
Assay [13] is described as follows: PSAC antagonists in infected red cells, primary screen, cell-based, P. falciparum Indochina, OD700, 1 h (AID 1154). The settings on record: P. falciparum Indochina infected RBC osmotic lysis, higher = more signal, called active from +8 up or from −8 down.
Assay [14] is described as follows: PSAC antagonists in infected red cells, primary screen, cell-based, P. falciparum Indochina, OD700, 2 h (AID 1155).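 Also: lysis reports solute entry through the parasite surface anion channel PSAC; channel blockers reduce lysis of infected cells.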 The settings on record: P. falciparum Indochina infected erythrocytes, osmotic lysis OD700; higher = more signal, called active from +8 up or from −8 down.
A short description of assay [15]: osmotic lysis modulators in infected erythrocytes, primary screen, PSAC antagonist project, cell-based, P. falciparum Indochina, OD700, 3 h (AID 1156). Particulars: higher = more signal, called active from +8 up or from −8 down.
Assay [16] can be described thus: PSAC antagonists in infected red cells, primary screen, cell-based, P. falciparum Indochina, OD700, 18 h (AID 1157). The settings on record: P. falciparum Indochina infected erythrocytes, osmotic lysis OD700, 18 h; higher = more signal, called active from +8 up or from −8 down.
Assay [17] can be described thus: modulators of S6 phosphorylation in cells, primary screen, cell-based, A549, cytoblot, luminescence, serum-stimulated (AID 1158).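 Also: serum-stimulated A549 lung adenocarcinoma cells; signal is phosphorylated S6 detected by cytoblot immunostaining with HRP secondary.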 The settings on record: A549 phospho-S6 cytoblot, 5 h, higher = more signal.
For assay [18], the target named is NADPH oxidase 2 (Homo sapiens) (UniProt P04839). In words: NOX2-dependent H2O2 signal modulators, primary screen, NOX inhibitor project, cell-based, HEK293-NOX2, PMA-stimulated, Amplex Red fluorescence (AID 1159). Also: test concentration not given here. The settings on record: 45 min, higher = more signal, called active from +8 up or from −8 down.
NADPH oxidase 2 (Homo sapiens), sequence (P04839 whole entry, looked up): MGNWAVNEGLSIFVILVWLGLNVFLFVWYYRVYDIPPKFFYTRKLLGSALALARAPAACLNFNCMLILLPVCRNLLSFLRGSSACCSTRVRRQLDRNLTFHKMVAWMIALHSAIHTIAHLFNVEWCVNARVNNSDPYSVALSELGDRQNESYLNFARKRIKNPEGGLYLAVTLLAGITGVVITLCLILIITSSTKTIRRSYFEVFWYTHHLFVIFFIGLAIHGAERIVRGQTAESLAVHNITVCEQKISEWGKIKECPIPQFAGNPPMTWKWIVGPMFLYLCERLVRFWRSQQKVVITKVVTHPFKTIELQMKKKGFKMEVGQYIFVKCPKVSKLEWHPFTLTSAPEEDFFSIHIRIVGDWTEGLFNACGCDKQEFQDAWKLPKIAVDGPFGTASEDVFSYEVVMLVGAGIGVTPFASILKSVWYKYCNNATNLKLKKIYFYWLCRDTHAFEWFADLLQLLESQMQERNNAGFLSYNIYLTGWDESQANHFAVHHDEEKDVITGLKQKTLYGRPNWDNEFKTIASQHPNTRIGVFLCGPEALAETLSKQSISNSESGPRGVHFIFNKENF
The target of assay [19] is NADPH oxidase 4 (Homo sapiens) (UniProt Q9NPH5). The experiment in a line: NOX4-dependent H2O2 signal modulators, primary screen, NOX inhibitor project, cell-based, HEK293-NOX4, tetracycline-induced, Amplex Red fluorescence (AID 1160). The settings on record: 45 min, higher = more signal, called active from +8 up or from −8 down.
NADPH oxidase 4 (Homo sapiens), sequence (Q9NPH5 whole entry, looked up): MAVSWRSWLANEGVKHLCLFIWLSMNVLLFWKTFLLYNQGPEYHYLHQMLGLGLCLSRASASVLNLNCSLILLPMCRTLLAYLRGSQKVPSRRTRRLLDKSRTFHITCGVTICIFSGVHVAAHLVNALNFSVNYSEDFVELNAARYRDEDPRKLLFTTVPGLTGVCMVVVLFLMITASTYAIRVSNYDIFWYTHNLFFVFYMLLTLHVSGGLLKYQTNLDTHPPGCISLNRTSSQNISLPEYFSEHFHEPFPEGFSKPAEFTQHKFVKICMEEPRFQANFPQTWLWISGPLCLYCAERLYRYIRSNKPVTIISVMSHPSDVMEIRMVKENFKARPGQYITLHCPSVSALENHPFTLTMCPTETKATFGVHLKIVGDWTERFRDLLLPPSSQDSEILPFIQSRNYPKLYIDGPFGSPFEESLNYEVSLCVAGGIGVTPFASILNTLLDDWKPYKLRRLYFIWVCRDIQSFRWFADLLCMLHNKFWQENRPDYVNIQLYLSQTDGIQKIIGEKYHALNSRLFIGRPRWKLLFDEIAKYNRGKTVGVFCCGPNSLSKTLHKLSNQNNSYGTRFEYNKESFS
The target in assay [20] is NADPH oxidase 5 (Homo sapiens) (UniProt Q96PH1). The experiment in a line: NOX5-dependent H2O2 signal modulators, primary screen, NOX inhibitor project, cell-based, HEK293-NOX5, Amplex Red fluorescence (AID 1161). The settings on record: HEK293-NOX5, ionomycin, 45 min, higher = more signal.
NADPH oxidase 5 (Homo sapiens), sequence (Q96PH1 whole entry, looked up): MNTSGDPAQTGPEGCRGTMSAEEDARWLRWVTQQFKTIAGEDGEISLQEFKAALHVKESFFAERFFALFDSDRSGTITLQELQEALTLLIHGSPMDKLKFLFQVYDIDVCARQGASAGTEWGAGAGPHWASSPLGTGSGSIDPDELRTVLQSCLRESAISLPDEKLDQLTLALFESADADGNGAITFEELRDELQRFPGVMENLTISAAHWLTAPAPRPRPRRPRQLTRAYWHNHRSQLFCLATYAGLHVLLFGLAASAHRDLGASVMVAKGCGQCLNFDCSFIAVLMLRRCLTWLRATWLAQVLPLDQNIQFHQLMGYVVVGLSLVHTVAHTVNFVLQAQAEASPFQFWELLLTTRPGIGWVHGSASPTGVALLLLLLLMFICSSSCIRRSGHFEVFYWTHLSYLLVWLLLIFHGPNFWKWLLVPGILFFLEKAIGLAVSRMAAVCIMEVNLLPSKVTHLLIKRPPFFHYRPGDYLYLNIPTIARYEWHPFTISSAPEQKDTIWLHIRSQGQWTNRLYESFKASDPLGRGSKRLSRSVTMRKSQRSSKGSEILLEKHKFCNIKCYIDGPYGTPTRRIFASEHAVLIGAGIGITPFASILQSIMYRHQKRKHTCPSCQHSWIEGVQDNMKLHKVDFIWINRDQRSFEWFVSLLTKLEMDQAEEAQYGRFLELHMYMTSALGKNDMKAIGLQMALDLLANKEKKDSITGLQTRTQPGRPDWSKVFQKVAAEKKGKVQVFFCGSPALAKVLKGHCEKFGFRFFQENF

The source made the active and inactive calls. Unless noted, no rule for the calls is given here.

In the case of `COc1ccc(C(O)C2C=CC3C(=O)N(c4ccccc4)C(=O)C3N2Nc2ccc(C#N)cc2)cc1OCc1ccccc1` (stereo not given), the composite z-score is 0.512 in assay [1]; 1.65 in assay [6]; 0.274 in assay [7]; 0.056 with Torsin-1A (Homo sapiens) [8]; 1.12 with Torsin-1A (Homo sapiens) [9]; -0.189 in assay [10]. In assay [12], the composite z-score was found to be 0.482. The z-score in assay [2] was 0.0667 (inactive); in assay [3], -0.753 (inactive); in [4], 1.39 (inactive); in [5], 0.338 (inactive); in [11], -1.37 (inactive); in [13], 9.41 (active). The z-score in assay [14] is 2.2 (inactive); in assay [15] it was 0.918 (inactive); in assay [16], 1.27 (inactive); in assay [17], -0.98; in assay [18] it was -1.69 (inactive); in assay [19], -2.41 (inactive). This molecule also yielded a z-score in assay [20] of -2.45.
On to `Cc1ccc(S[C@]2(C(=O)NCc3ccccc3)CC(=O)N(Cc3ccccc3C(F)(F)F)[C@@H]2c2ccc(CO)cc2)cc1`, for which the composite z-score in [1] is -0.666; in [6] it was -1.05; in [7] it was 0.0391; with Torsin-1A (Homo sapiens) [8] it was -1.02; in the assay with Torsin-1A (Homo sapiens) [9], -0.687; in assay [10], -0.998. The molecule further gave a composite z-score in [12] of -0.012. Also, the z-score is -2.35 (inactive) in assay [2]; -0.937 (inactive) in assay [3]; -0.0888 (inactive) in assay [4]; -0.0177 (inactive) in assay [5]; 0.995 (inactive) in assay [11]; 0.485 (inactive) in assay [13]. Also, the z-score in [14] is -0.797 (inactive); in assay [15], -1.37 (inactive); in assay [16] it was -0.802 (inactive); in [17], 1.24; in [18], -1.69 (inactive); in assay [19], 0.0366 (inactive). The molecule also gave a z-score in [20] of -0.3.
Turning to `CCCC=C(CCC)[C@@H](NC(=O)OCC(C)C)c1ccc(C(=O)OC)cc1`, the composite z-score in [1] was -0.0326; in assay [6] it was 0.153; in [7], -0.154; with Torsin-1A (Homo sapiens) [8], 0.841; with Torsin-1A (Homo sapiens) [9] it was 0.104; in [10], 0.23. Also, in assay [12], the composite z-score came to 0.506. Moreover, the z-score in [2] was -1.07 (inactive); in assay [3], 0.3 (inactive); in assay [4], -1.72 (inactive); in [5], 0.291 (inactive); in assay [11], -0.531 (inactive); in [13], -1.17 (inactive). Further, the z-score in assay [14] was -0.781 (inactive); in assay [15], -1.07 (inactive); in [16], -1.47 (inactive); in [17], 1.31; in assay [18], 0.115 (inactive); in [19], 1.89 (inactive). Besides, in assay [20], the z-score is 1.97.
Turning to `O=C(O)[C@H](Cc1ccccc1)n1cc(C2(O)CCCCC2)nn1`, the composite z-score in assay [1] is 0.0358; in assay [6], -0.338; in assay [7], -0.0221; with Torsin-1A (Homo sapiens) [8], 0.221; with Torsin-1A (Homo sapiens) [9] it was 0.327; in [10] it was -0.0164. The same molecule registered a composite z-score in assay [12] of 0.592. Besides, the z-score in [2] is 0.316 (inactive); in [3], 0.552 (inactive); in assay [4], 0.367 (inactive); in [5], 0.317 (inactive); in assay [11], -0.976 (inactive); in assay [13], 0.0438 (inactive). The z-score in assay [14] is -0.879 (inactive); in assay [15], -0.472 (inactive); in assay [16] it was -0.281 (inactive); in assay [17] it was 0.347; in assay [18], 1.01 (inactive); in assay [19], 0.715 (inactive). Further, the z-score in assay [20] was determined as 0.31.
In the case of `CC(C)(C)N1CC=CC23O[C@@H]4C=CCCOC(=O)C4[C@H]2C(=O)N(CCCCCCO)[C@@H]3C1=O` (stereo not given in full), the composite z-score in [1] is -0.515; in assay [6], -0.703; in assay [7] it was -0.0933; with Torsin-1A (Homo sapiens) [8] it was -1.15; in the assay with Torsin-1A (Homo sapiens) [9] it was -1.29; in [10] it was 0.833. In assay [12], the composite z-score is 0.365. Also, the z-score in assay [2] is 0.451 (inactive); in [3], 0.595 (inactive); in [4], -0.0899 (inactive); in [5], -0.254 (inactive); in [11], 0.0094 (inactive); in assay [13] it was 0.683 (inactive). Besides, the z-score in assay [14] is 0.181 (inactive); in [15] it was 0.639 (inactive); in assay [16], 0.233 (inactive); in [17] it was 1.78; in [18] it was 0.882 (inactive); in [19], -0.0325 (inactive). The z-score in assay [20] is 2.08.
Take `COc1ccc(C(O)C2C=CC3C(=O)N(C)C(=O)C3N2N(c2ccccc2)c2ccccc2)cc1` (stereo not given): the composite z-score in [1] is 0.0865; in assay [6], 1.35; in [7], 0.105; with Torsin-1A (Homo sapiens) [8] it was 0.153; with Torsin-1A (Homo sapiens) [9], 0.368; in [10], -0.176. This molecule also displayed a composite z-score in assay [12] of 0.363. Besides, the z-score in assay [2] was 0.522 (inactive); in [3], 0.219 (inactive); in [4], 0.629 (inactive); in [5], 0.517 (inactive); in assay [11], -1.3 (inactive); in assay [13], 2.07 (inactive). Besides, the z-score is 1.14 (inactive) in [14]; 0.509 (inactive) in assay [15]; 0.974 (inactive) in assay [16]; -0.478 in assay [17]; -0.685 (inactive) in [18]; -2.05 (inactive) in assay [19]. In assay [20], this molecule displayed a z-score of -0.77.
As for `CCCCCC1=C2CNC(Cc3ccccc3)(C(=O)OC)C=C2C(C)C1=O` (stereo not given), the composite z-score in [1] is -0.176; in assay [6], 0.0482; in assay [7] it was 0.222; with Torsin-1A (Homo sapiens) [8], -0.88; with Torsin-1A (Homo sapiens) [9] it was 0.154; in assay [10], -0.695. Also, in [12], the composite z-score was determined as 0.568. In addition, the z-score was -1.49 (inactive) in assay [2]; 0.949 (inactive) in assay [3]; 0.4 (inactive) in assay [4]; 2.19 (inactive) in [5]; -1.76 (inactive) in assay [11]; 2.16 (inactive) in assay [13]. In addition, the z-score in assay [14] is -0.21 (inactive); in [15], 1.04 (inactive); in assay [16], 0.422 (inactive); in assay [17], -0.275; in assay [18] it was -0.733 (inactive); in assay [19], -3.5 (inactive). This molecule yielded a z-score in assay [20] of -3.
Consider `CCCc1cc2c(n1CCc1ccc(Cl)cc1)C(C)C1CN(C(=O)c3ccccc3)C(C)(C(=O)OC)C21` (stereo not given), for which the composite z-score in assay [1] was 0.689; in assay [6] it was 1.93; in assay [7] it was -0.0736; with Torsin-1A (Homo sapiens) [8] it was -0.103; with Torsin-1A (Homo sapiens) [9], 0.947; in assay [10], -0.264. This molecule also gave a composite z-score in assay [12] of 0.268. In addition, the z-score in assay [2] was -3.68 (inactive); in assay [3], 0.188 (inactive); in assay [4], 1.16 (inactive); in assay [5] it was 4.57 (inactive); in assay [11] it was -2.41 (inactive); in [13] it was 2.24 (inactive). The z-score in [14] was 0.322 (inactive); in [15] it was 2.8 (inactive); in assay [16], 0.347 (inactive); in assay [17], 0.0928; in assay [18], -2.06 (inactive); in assay [19], -7.6 (inactive). Further, the z-score in [20] was -5.16.
